Data reported in PubChem BioAssay (NCI).
The panel holds about 83,000 compounds, 20% with a hit somewhere; the sample as a whole holds those more often.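 Activity criterion: percent growth below 10, measured after cells in 96-well plates were exposed to a single compound concentration for 48 hours.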 Active and inactive are the calls of the source.

What was measured:
Experiment in all cases: NCI-60 one-dose screen, 48 h (100 = growth as untreated, 0 = no growth, -100 = all killed)
Settings in all cases: 10 µM unless noted
[1] = test system: SR leukemia
[2] = test system: RPMI-8226 leukemia
[3] = test system: OVCAR-8 ovarian
[4] = test system: OVCAR-5 ovarian
[5] = test system: OVCAR-4 ovarian
[6] = test system: SK-OV-3 ovarian
[7] = test system: IGROV1 ovarian
[8] = test system: OVCAR-3 ovarian
[9] = test system: HS 578T breast
[10] = test system: NCI/ADR-RES ovarian

Measured: growth

COc1ccc(-c2ccc3c(c2)sc2nc(-c4ccc(F)cc4)cn23)cc1
inactive: [1] 93.4% | [2] 76.7% | [3] 68.5% | [4] 70.7% | [5] 73.6% | [6] 84.2% | [7] 100% | [8] 88% | [9] 99.2% | [10] 85.5%

O=C(NCCCNc1cc(-c2cn(-c3ccccc3)nc2-c2cccc(O)c2)ccn1)c1cccc(O)c1
active: [1] -9.11%
inactive: [2] 45.2% | [3] 40.9% | [4] 107% | [5] 67.8% | [6] 69.3% | [7] 84.5% | [8] 58.3% | [9] 34.2% | [10] 95%

COc1cccc(-c2nn(-c3ccccc3)cc2-c2ccnc(NCCNC(=O)Nc3ccccc3)c2)c1
inactive: [2] 39.5% | [3] 38% | [4] 92.4% | [5] 53.9% | [6] 58% | [7] 65.4% | [8] 55.8% | [9] 31.4% | [10] 34.8%
active: [1] -10.6%

CCOC(=O)c1c2c(n3ccc(NC(=O)OC(C)(C)C)cc13)C(=O)c1ncccc1C2=O
active: [1] 7.58% | [2] -6.66% | [3] -11.4% | [4] -5.26% | [6] -32.9% | [7] -4.89% | [8] -33.6% | [9] -25.3% | [10] -35.9%
inactive: [5] 11.9%

COc1cc(N=Nc2cc(Cc3ccc(N(C)C)cc3)c(N)cc2N(C)C)c2ncccc2c1
inactive: [4] 42.8% | [9] 18.3%
active: [1] -13.5% | [2] -53.4% | [3] -37% | [5] -48.9% | [6] -0.131% | [7] 7.41% | [8] -28.7% | [10] -17.8%

COc1ccccc1CNCCCN1C(=O)c2ccc3c4c(ccc(c24)C1=O)C(=O)N(CCCNCCCCN)C3=O
inactive: [6] 14.2% | [10] 42.5%
active: [1] 5.25% | [2] -8.59% | [3] -7.98% | [4] -12.4% | [5] -84.9% | [7] 8.53% | [8] -1.35% | [9] -7.25%

CN(C)c1ccc(/C=C/C(=O)c2cccc(Nc3nc(Nc4ccccc4)nc(Nc4ccccc4)n3)c2)cc1
inactive: [1] 77.4% | [2] 53.4% | [3] 81.2% | [4] 93.9% | [5] 30.7% | [6] 93.2% | [7] 69% | [8] 102% | [9] 78.9% | [10] 76.4%

COC(=O)CCC1=C(C)C2=NC1=CC1=NC(=CC3=NC(=Cc4[nH]c(/c(=C(/C)O)c4C)=C2)C(C(C)=O)=C3C)C(C)=C1CCC(=O)OC
inactive: [1] 111% | [2] 85.7% | [3] 100% | [4] 111% | [5] 107% | [6] 95.1% | [7] 108% | [8] 107% | [9] 89.1% | [10] 103%

NC(=O)c1ccc[n+](Cc2ccc(Cl)cc2Cl)c1
inactive: [2] 93% | [3] 99.5% | [4] 96.9% | [5] 109% | [6] 97.2% | [7] 105% | [8] 109% | [9] 99.4% | [10] 111%
active: [1] 7.84%

Cc1cc(NCc2cc(Nc3ccnc4cc(Cl)ccc34)ccc2F)nc(N2CCN(c3ccccc3)CC2)n1
active: [1] -24.6% | [8] 5.88%
inactive: [2] 42.8% | [3] 58.8% | [4] 92.6% | [5] 46.2% | [6] 55.1% | [7] 41.6% | [9] 47.9% | [10] 56.5%

COc1cc(-c2n/c(=C\c3c(O)[nH]c4ccc(Cl)cc34)cc3c2=Nc2ccccc2-3)cc(OC)c1OC
active: [1] 0.372% | [3] 3.95% | [5] -41.8% | [6] -14.2% | [7] -18.3% | [8] -57.4%
inactive: [2] 15.5% | [4] 88.6% | [9] 20.9% | [10] 15.1%

O=C(CCCCCCN1CC(=O)N2[C@@H](c3ccccc3Cl)c3[nH]c4ccccc4c3C[C@H]2C1=O)NO
inactive: [1] 15.9% | [2] 14.8% | [3] 49.6% | [4] 61% | [5] 68.3% | [6] 84.8% | [7] 66.5% | [8] 56.9% | [9] 59.2% | [10] 89.8%

Cc1c(C)c2c(c(C)c1OCC(=O)O)CC[C@@](C)(CCC[C@@H](C)CCC[C@@H](C)CCCC(C)C)O2
inactive: [4] 25.5% [50 µM] | [5] 45.9% [50 µM] | [6] 53.3% [50 µM] | [9] 23% [50 µM]
active: [1] 0.521% [50 µM] | [2] -39.4% [50 µM] | [3] -9.97% [50 µM] | [7] 1.82% [50 µM] | [8] -67.3% [50 µM] | [10] -28.2% [50 µM]

C=CC(=O)Nc1cccc(Oc2nccc(Nc3nnc(C4CC4)s3)n2)c1
inactive: [1] 58.3% | [2] 56% | [3] 91.4% | [4] 98.7% | [5] 101% | [6] 112% | [7] 93.6% | [8] 89.5% | [9] 91.6% | [10] 96.8%

CC(CN1CCCCC1)C(=O)c1ccccc1 (stereo not given)
inactive: [1] 97.3% | [2] 78% | [3] 102% | [4] 101% | [5] 114% | [6] 106% | [7] 109% | [8] 109% | [9] 103% | [10] 108%

COc1cccc(-c2nn(-c3ccccc3)cc2-c2ccnc(NCCCNC(=O)c3ccccc3)c2)c1
active: [1] -19.8%
inactive: [2] 27.9% | [3] 38% | [4] 92.7% | [5] 43.1% | [6] 41.7% | [7] 67.1% | [8] 51.2% | [9] 51.3% | [10] 27.1%

O=C(Nc1ccccc1Cl)Oc1ccc(-c2ccccc2)cc1
inactive: [1] 133% | [2] 94.2% | [3] 103% | [4] 98.9% | [5] 103% | [6] 121% | [7] 108% | [8] 150% | [9] 180% | [10] 101%

CCN(CC)CCN1C(=O)c2c(c(C)c3c(oc4cc(O)ccc43)c2C)C1=O
inactive: [6] 108% | [7] 91.9% | [9] 87.7% | [10] 78%
active: [1] -25.3% | [2] -36.3% | [3] -62.6% | [4] -38.5% | [5] -34.4% | [8] -88%

Cc1ccc(Cc2cnc(NC(=O)c3ccc4noc(-c5ccccc5)c4c3)s2)cc1
inactive: [1] 85% | [2] 79.3% | [3] 89.1% | [4] 105% | [5] 86.4% | [6] 108% | [7] 96.3% | [8] 107% | [9] 95.7% | [10] 92.5%

CCN1CCN(c2nc(C)cc(NCc3cc(Nc4ccnc5cc(Cl)ccc45)ccc3F)n2)CC1
inactive: [3] 17.4% | [4] 17.8% | [5] 26.1% | [6] 31.5% | [7] 15.8% | [8] 10.5% | [10] 24.6%
active: [1] -18.8% | [2] -31.1% | [9] 9.27%

Cc1ccc2nc(NC(=O)CSc3nc(Nc4ccc([N+](=O)[O-])cc4)c(C#N)c(-c4ccccc4)n3)sc2c1
inactive: [1] 47.6% | [2] 80% | [3] 91.5% | [4] 87.5% | [5] 88.4% | [6] 98.3% | [7] 76.1% | [8] 102% | [9] 85% | [10] 95%

C=C1C(=O)O[C@H]2[C@H]1CC/C(COC(=O)C(=O)c1c[nH]c3ccccc13)=C\CC[C@@]1(C)O[C@@H]21
active: [1] 1.82% | [2] -29.8% | [3] -6.78% | [4] -5.59% | [7] -69.8% | [8] -82.2%
inactive: [5] 17.9% | [6] 85.1% | [9] 10.7% | [10] 17.9%

COc1cccc(C(=O)NCCCNc2cc(-c3cn(-c4ccccc4)nc3-c3cccc(OC)c3)ccn2)c1
inactive: [2] 25.3% | [3] 26.7% | [4] 82.1% | [5] 37.9% | [6] 48.8% | [7] 58.9% | [8] 53.3% | [9] 47.5% | [10] 22.1%
active: [1] 8.19%

Cc1ccc(-c2cc(-c3ccccc3C)[nH]c(=O)c2C#N)s1
inactive: [1] 118% | [2] 97.5% | [3] 95.5% | [4] 93.4% | [5] 85.1% | [6] 111% | [7] 80.4% | [8] 94.5% | [9] 82.8% | [10] 96.8%
